In the supplement of paper PMC7724964:

Key:
Test in all cases: phage ELISA signal ratio (GST-PRM binding over GST background); higher = stronger binding of peptide-phage to the PRM
[1] = target: T1, TOM1L1 1-150 VHS (domain begin residue: 1, domain end residue: 150), O75674
T1 chain: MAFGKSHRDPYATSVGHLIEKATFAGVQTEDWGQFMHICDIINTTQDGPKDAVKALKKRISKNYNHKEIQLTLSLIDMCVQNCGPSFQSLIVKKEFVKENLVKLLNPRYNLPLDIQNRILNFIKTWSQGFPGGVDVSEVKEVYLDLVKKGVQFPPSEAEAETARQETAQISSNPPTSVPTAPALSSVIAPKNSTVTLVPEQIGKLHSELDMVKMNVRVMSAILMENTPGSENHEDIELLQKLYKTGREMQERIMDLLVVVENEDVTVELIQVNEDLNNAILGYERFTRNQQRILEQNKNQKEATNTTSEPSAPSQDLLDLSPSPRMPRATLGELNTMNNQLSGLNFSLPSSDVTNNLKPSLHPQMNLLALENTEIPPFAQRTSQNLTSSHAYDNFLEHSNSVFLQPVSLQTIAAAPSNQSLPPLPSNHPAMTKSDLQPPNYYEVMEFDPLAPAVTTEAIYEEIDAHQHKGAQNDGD
In short: (§1)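 Each value is the phage ELISA signal on the glutathione S-transferase (GST)-domain fusion divided by the signal on GST alone. Human peptide recognition domains were expressed in 96-well plates, fused to the C-terminus of GST, and selected against an M13 phage library carrying randomized, cysteine-free, glycine-flanked hexadecapeptides on the gene-8 major coat protein. After five selection rounds, approximately 48 individual clones from rounds 4 and 5 were tested by phage ELISA, and positive clones were sequenced.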

[2] = target: TOM1 1-153 VHS (domain begin residue: 1, domain end residue: 153), O60784
TOM1 1-153 VHS (domain begin residue: 1, domain end residue: 153), O60784, sequence (O60784 whole entry): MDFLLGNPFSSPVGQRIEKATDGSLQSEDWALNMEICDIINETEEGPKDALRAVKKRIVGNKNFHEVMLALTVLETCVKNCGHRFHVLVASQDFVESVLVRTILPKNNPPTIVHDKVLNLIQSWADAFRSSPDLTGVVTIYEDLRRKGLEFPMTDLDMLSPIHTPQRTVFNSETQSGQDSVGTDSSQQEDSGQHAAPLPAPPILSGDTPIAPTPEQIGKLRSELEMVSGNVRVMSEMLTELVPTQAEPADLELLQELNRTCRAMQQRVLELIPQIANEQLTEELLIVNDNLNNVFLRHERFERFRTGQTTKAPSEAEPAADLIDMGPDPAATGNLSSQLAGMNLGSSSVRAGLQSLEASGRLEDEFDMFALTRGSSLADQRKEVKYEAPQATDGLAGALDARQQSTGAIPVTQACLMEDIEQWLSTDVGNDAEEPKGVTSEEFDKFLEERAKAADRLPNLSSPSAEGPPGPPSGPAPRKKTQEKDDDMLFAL
In short: as §1

[3] = target: T2, TRIM11 268-461 SPRY (domain begin residue: 268, domain end residue: 461), Q96F44
T2 chain: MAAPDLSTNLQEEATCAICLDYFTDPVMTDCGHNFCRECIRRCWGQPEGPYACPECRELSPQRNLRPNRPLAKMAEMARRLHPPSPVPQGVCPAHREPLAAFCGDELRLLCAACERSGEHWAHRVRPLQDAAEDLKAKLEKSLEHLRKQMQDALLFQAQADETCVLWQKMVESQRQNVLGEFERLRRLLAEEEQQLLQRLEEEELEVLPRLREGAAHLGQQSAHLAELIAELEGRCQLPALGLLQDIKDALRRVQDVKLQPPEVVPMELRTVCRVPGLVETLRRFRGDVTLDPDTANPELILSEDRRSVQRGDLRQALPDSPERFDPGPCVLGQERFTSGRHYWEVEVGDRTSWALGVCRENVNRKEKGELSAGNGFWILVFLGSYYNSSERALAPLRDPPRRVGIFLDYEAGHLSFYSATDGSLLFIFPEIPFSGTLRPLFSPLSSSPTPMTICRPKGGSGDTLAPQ
In short: as §1

[4] = target: T3, TOM1L2 1-153 VHS (domain begin residue: 1, domain end residue: 153), Q6ZVM7
T3 chain: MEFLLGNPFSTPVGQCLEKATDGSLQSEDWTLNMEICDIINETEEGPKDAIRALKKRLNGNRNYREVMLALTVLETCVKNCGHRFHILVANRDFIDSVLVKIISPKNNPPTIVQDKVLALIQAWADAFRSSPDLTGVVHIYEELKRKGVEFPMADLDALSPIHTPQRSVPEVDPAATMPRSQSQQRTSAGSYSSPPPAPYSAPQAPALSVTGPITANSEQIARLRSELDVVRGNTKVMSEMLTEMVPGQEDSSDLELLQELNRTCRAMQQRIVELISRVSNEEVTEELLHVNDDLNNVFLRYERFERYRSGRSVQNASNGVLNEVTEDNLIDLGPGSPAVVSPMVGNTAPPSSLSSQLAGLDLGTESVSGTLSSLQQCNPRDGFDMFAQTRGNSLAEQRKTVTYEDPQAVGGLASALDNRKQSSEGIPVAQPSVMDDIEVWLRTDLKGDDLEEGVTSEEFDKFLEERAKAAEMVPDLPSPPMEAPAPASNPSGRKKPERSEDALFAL
In short: as §1

[5] = target: T4, TSG101 1-145 UEV (domain begin residue: 1, domain end residue: 145), Q99816
T4 chain: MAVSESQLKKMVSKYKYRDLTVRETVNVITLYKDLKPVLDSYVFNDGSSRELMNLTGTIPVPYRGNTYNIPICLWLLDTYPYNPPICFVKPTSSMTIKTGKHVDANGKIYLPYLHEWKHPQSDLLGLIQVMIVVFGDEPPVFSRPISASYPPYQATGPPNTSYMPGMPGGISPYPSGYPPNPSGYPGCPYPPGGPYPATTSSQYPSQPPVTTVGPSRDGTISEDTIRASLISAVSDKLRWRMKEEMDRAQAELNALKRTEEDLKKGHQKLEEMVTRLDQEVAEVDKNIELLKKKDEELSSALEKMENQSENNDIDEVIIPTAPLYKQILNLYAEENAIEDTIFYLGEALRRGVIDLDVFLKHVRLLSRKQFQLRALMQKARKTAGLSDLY
In short: as §1

[6] = target: TRIM7 324-511 SPRY (domain begin residue: 324, domain end residue: 511), Q9C029
In short: as §1

[7] = target: T5, TRIM10 292-481 SPRY (domain begin residue: 292, domain end residue: 481), Q9UDY6
T5 chain: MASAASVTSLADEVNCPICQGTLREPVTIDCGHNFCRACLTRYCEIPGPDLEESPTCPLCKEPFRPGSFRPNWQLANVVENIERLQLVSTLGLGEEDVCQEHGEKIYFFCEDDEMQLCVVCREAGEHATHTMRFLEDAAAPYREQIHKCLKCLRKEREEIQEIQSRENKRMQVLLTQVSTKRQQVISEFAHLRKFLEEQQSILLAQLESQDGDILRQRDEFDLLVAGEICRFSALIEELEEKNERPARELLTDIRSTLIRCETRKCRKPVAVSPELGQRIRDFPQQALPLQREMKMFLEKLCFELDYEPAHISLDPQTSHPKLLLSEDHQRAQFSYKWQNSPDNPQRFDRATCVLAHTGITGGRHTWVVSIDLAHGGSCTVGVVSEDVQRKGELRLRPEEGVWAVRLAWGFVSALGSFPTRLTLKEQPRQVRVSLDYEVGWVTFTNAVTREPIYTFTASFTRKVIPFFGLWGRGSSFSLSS
In short: as §1

[8] = target: TRIM21 268-465 SPRY (domain begin residue: 268, domain end residue: 465), P19474
TRIM21 268-465 SPRY (domain begin residue: 268, domain end residue: 465), P19474, sequence (P19474 whole entry): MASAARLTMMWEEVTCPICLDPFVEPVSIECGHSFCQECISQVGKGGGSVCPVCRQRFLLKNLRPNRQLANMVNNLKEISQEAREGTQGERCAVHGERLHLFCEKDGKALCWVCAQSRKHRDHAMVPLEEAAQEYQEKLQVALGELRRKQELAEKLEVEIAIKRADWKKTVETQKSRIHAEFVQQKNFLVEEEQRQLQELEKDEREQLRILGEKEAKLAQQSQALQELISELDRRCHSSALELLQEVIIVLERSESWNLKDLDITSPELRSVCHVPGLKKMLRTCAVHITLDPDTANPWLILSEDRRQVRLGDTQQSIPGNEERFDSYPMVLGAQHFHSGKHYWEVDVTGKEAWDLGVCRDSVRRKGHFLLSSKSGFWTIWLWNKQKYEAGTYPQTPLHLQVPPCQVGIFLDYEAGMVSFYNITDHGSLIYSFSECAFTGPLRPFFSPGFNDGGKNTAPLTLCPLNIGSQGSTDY
In short: as §1

[9] = target: TRIM25 439-630 SPRY (domain begin residue: 439, domain end residue: 630), Q14258
TRIM25 439-630 SPRY (domain begin residue: 439, domain end residue: 630), Q14258, sequence (Q14258 whole entry): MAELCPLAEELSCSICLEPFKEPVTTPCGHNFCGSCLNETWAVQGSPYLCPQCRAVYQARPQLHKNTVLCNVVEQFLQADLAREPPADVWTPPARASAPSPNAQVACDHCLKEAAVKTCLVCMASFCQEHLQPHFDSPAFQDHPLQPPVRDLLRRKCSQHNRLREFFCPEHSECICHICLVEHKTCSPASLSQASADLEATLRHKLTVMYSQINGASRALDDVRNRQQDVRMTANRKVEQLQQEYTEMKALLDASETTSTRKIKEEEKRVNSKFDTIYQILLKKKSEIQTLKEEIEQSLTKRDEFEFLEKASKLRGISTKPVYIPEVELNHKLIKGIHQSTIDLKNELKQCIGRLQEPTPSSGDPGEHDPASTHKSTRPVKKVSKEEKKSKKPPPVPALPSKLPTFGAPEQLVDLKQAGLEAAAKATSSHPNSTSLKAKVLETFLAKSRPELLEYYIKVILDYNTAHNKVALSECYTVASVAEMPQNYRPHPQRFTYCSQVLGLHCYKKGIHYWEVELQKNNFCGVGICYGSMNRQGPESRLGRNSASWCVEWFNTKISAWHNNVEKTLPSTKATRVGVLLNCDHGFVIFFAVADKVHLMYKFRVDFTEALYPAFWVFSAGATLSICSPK
In short: as §1

[10] = target: T6, TRIM39 319-514 SPRY (domain begin residue: 319, domain end residue: 514), Q9HCM9
T6 chain: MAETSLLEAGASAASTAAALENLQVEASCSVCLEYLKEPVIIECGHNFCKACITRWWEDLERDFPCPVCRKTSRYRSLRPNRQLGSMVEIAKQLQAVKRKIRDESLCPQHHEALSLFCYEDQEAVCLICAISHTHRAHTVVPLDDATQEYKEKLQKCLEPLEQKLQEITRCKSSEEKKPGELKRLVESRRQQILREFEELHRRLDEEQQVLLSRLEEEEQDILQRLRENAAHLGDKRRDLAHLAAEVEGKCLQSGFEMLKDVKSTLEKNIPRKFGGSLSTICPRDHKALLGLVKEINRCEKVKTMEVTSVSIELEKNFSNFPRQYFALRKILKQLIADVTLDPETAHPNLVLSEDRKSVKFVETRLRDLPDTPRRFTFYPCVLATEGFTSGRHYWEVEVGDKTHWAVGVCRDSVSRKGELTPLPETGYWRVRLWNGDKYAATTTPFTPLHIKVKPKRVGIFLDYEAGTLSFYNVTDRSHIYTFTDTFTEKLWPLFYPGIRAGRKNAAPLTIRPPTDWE
In short: as §1

Binder: ETDKWVPSYLWWANYS
- phage ELISA signal ratio [1]: 16.8

Binder: QVWWEAYEKRLHVETE
- phage ELISA signal ratio [2]: 8.09

Binder: VFEFMDRADWPDWVMM
- phage ELISA signal ratio [3]: 20.4

Binder: MMFAGLGTPNPYEVTT
- phage ELISA signal ratio [4]: 16.9

Binder: LPPHWFDEMYSITAMY
- phage ELISA signal ratio [4]: 7.51

Binder: AFENNQQAILQYMMDV
- phage ELISA signal ratio [4]: 22.7

Binder: YLWFSPAPSAPIWQWV
- phage ELISA signal ratio [5]: 5.56

Binder: GLVYYDVPFDFGVIDW
- phage ELISA signal ratio [6]: 13.2

Binder: TGNVFQFMDPPQWLTH
- phage ELISA signal ratio [3]: 29.9

Binder: WEDGWLIPNAQDFQGM
- phage ELISA signal ratio [7]: 3.64

Binder: HRFVYMEQLPSWLFAV
- phage ELISA signal ratio [3]: 23

Binder: LERKIAWAQQLWKYFV
- phage ELISA signal ratio [6]: 6.97

Binder: FEDGWMYQDFLKAPET
- phage ELISA signal ratio [8]: 14.1
- phage ELISA signal ratio [9]: 9.36

Binder: NSWWLDYEERATLHGD
- phage ELISA signal ratio [2]: 9.5

Binder: GWYEMEGWGMPKDIET
- phage ELISA signal ratio [10]: 3.7

Binder: VVGDGMAFERWFQDFE
- phage ELISA signal ratio [9]: 14.5

Binder: VSEGQWRPSYLWWTDD
- phage ELISA signal ratio [1]: 4.64

Binder: FETPWQIEDVWGMAGF
- phage ELISA signal ratio [9]: 27.1

Binder: DRKLSQQELALWAYII
- phage ELISA signal ratio [4]: 27.7

Binder: TEMWTPAQQALWAYIT
- phage ELISA signal ratio [4]: 8.79

Binder: ELTTFHFYKEAPVWVI
- phage ELISA signal ratio [3]: 31.5

Binder: DMLDWSWTEEVELWFQ
- phage ELISA signal ratio [1]: 24.5

Binder: FVDWDIPSWWFQQVTS
- phage ELISA signal ratio [1]: 15.1

Binder: YQDWDWDPEMKRMVVS
- phage ELISA signal ratio [4]: 4.04

Binder: KWNDDDWWTYFVSQVE
- phage ELISA signal ratio [4]: 20.3

Binder: TVFWDGMYDWPVEMDI
- phage ELISA signal ratio [9]: 21

Binder: EWWLSYDPHWVETISA
- phage ELISA signal ratio [2]: 5.42

Binder: LEWTWYDTWTWPEESQ
- phage ELISA signal ratio [1]: 22
